Measured values: PubChem BioAssay (Tox21)
Records with an inconclusive call do not appear. Entries that show only a call come without a potency. Activity calls are given as the source filed them. The call rests on the fitted dose curve; in most records, active means well fitted inhibition curve with a large enough effect in the signal ratio in the repeat runs (not every such curve was filed as active); inconclusive means weak or mixed curves, or effect the other way; inactive means no such curve, though single readings can be large or run the other way; the % refers to the signal ratio.

target: Glucocorticoid receptor (Homo sapiens) (UniProt P04150); assay: qHTS assay to identify small molecule antagonists of the glucocorticoid receptor (GR) signaling pathway (AID 720692); settings: GR-bla HeLa, beta-lactamase FRET ratio, dexamethasone-stimulated, 18 h; series mostly up to 58.5 µM
Excerpt: U.S. Tox21 Program National Center for Advancing Translational Sciences [NCATS] NIH Chemical Genomics Center [NCGC] U.S. Environmental Protection Agency [EPA] National Institutes of Environmental Health Sciences [NIEHS] National Toxicology Program [NTP] U.S. Food and Drug Administration [FDA] Tox21 Assay Overview: The Glucocorticoid receptor (GR) is one of the members of the nuclear receptor family of ligand-dependent transcription factors. GR plays a critical role in carbohydrate, protein and lipid metabolisms and programmed cell death. CellSensor GR-bla HeLa cell line (Invitrogen) contains a beta-lactamase reporter gene under the control of the glucocorticoid response element stably integrated into HeLa cells, a cervical cancer cell line that expresses glucocorticoid receptor. The activation of the reporter gene under culture conditions can be detected by fluorescence intensity. This cell line has been used to screen the Tox21 10K compound library and to identify the compounds that inhibit the GR signaling.
Tox21 Assay Protocol Summary: The GR-bla HeLa cells were dispensed at 1500 cells/5 ul/well in 1536-well black wall/clear bottom plates using a Multidrop Combi (ThermoFisher Scientific, Waltham, MA) dispenser. After the assay plates were incubated at a 37 C/5% CO2 incubator for 4 hours, 23 nL of compounds dissolved in DMSO, positive controls or DMSO only was transferred to the assay plate by a pintool station (Kalypsys, San Diego, CA), followed by addition of 1 uL of dexamethasone (5 nM, final concentration in the well). The plates were incubated at 37 C for 18 hours. After 1 uL of LiveBLAzerTM B/G FRET substrate was added using a Flying Reagent Dispenser (Aurora Discovery, San Diego, CA), the plates were incubated at room temperature for 2 hours, and fluorescence intensity was measured by an Envision plate reader (PerkinElmer, Shelton, CT).

Glucocorticoid receptor (Homo sapiens), sequence (P04150 whole entry, looked up): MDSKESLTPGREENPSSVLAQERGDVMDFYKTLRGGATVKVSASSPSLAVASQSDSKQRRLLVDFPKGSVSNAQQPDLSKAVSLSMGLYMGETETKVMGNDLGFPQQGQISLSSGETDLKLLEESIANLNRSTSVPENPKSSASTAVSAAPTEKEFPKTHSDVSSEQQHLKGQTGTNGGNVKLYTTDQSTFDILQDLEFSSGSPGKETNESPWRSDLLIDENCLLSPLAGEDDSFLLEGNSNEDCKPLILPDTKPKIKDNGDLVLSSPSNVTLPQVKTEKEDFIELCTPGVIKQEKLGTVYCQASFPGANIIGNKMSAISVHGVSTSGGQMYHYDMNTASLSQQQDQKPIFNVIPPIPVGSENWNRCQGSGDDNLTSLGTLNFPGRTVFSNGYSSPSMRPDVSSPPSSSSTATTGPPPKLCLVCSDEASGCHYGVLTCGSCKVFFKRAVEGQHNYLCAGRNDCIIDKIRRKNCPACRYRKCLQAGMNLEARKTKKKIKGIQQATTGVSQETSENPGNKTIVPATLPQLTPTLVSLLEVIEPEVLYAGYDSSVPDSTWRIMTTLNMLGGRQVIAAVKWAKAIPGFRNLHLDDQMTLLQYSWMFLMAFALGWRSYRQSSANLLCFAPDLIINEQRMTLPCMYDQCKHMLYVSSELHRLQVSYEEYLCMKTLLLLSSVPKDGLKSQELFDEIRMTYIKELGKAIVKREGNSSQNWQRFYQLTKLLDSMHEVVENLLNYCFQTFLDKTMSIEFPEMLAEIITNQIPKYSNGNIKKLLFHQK

Q: How did the Potency turn out when `O=c1c2ccccc2nnn1CCl` was run?
A: inactive

Q: Which Potency does the source give for `CCOC(=S)SSC(=S)OCC` here?
A: inactive

Q: For `Cn1c(N)nc2nc[nH]c2c1=O`, which Potency is on record?
A: inactive

Q: For `CCN(CC)CCNC(C(=O)OCCC(C)C)c1ccccc1` (stereo not given), which Potency is on record?
A: inactive

Q: `CC(C)=CCCC(C)CC=O` (stereo not given) was tested. Which Potency did it give?
A: inactive

Q: How did the Potency turn out when `N#CCc1cccc(C(F)(F)F)c1` was run?
A: inactive

Q: With `CC(=O)N(O)CCCCCNC(=O)CCC(=O)N(O)CCCCCNC(=O)CCC(=O)N(O)CCCCCN` as the molecule, how does the Potency read?
A: inactive

Q: `COCCOCCOCCOCCOC` was tested. Which Potency did it give?
A: inactive

Q: Which Potency does the source give for `O=c1[nH]cnc2ccccc12` here?
A: inactive

Q: How did the Potency turn out when `CCCCOc1cc(C(=O)OCCN(CC)CC)ccc1N` was run?
A: inactive

Q: For `CCCCCOC(=O)COc1cc(N2C(=O)C3=C(CCCC3)C2=O)c(F)cc1Cl`, which Potency is on record?
A: inactive

Q: For `CNCC[C@@H](Oc1ccccc1C)c1ccccc1`, which Potency is on record?
A: inactive

Q: For `CC(=O)SCc1ccco1`, which Potency is on record?
A: inactive

Q: How did the Potency turn out when `CC/C(=C\C(=N/O)C(N)=O)C(C)[N+](=O)[O-]` (stereo not given) was run?
A: inactive

Q: `CCOc1cc(OCC)c(C(=O)CCC(=O)O)cc1OCC` was tested. Which Potency did it give?
A: inactive

Q: Which Potency does the source give for `COCCO` here?
A: inactive

Q: With `CN1CCN(C2=Nc3ccccc3Sc3ccc(Cl)cc32)CC1` as the molecule, how does the Potency read?
A: inactive

Q: For `Cc1cccc(OCCOc2cccc(C)c2)c1`, which Potency is on record?
A: inactive

Q: How did the Potency turn out when `COc1cc(C(C)(C)C)c(O)c(C(C)(C)C)c1` was run?
A: inactive

Q: With `NC[C@H]1O[C@H](O[C@H]2[C@H](O)[C@@H](O[C@H]3O[C@H](CO)[C@@H](O)[C@H](N)[C@H]3O)[C@H](N)C[C@@H]2N)[C@H](O)[C@@H](O)[C@@H]1O` as the molecule, how does the Potency read?
A: inactive

Q: For `ClC(Cl)(Cl)c1ccc(C(Cl)(Cl)Cl)cc1`, which Potency is on record?
A: inactive

Q: For `CC(C)(C)c1cc(CCC(=O)OCC(COC(=O)CCc2cc(C(C)(C)C)c(O)c(C(C)(C)C)c2)(COC(=O)CCc2cc(C(C)(C)C)c(O)c(C(C)(C)C)c2)COC(=O)CCc2cc(C(C)(C)C)c(O)c(C(C)(C)C)c2)cc(C(C)(C)C)c1O`, which Potency is on record?
A: inactive

Q: `O=S(=O)(O)c1ccc(O)c2ncccc12` was tested. Which Potency did it give?
A: inactive

Q: Which Potency does the source give for `NCCCOCCOCCOCCCN` here?
A: inactive

Q: `O=C(CCN1CCN2CCCC2C1)N1c2ccccc2Sc2ccc(Cl)cc21` (stereo not given) was tested. Which Potency did it give?
A: inactive

Q: `N#Cc1cc2ccccc2c2ccccc12` was tested. Which Potency did it give?
A: inactive

Q: How did the Potency turn out when `Cc1cc(NC(=O)C(=O)O)cc(C)c1Oc1ccc(O)c2c1CCC2` was run?
A: inactive

Q: `CCCCCCc1ccc(N)cc1` was tested. Which Potency did it give?
A: inactive

Q: For `Cc1ccc(C)o1`, which Potency is on record?
A: inactive

Q: How did the Potency turn out when `CC(C)(C)C1CCCCC1O` (stereo not given) was run?
A: inactive

Q: With `O=C(NN1CCCC1)NS(=O)(=O)c1ccc(Cl)cc1` as the molecule, how does the Potency read?
A: inactive

Q: `O=C(/C=C/c1ccc(O)c(O)c1)O[C@@H]1C[C@](O)(C(=O)O)C[C@@H](O)[C@H]1O` was tested. Which Potency did it give?
A: inactive

Q: How did the Potency turn out when `CC(Cc1cccc(C(F)(F)F)c1)NCCOC(=O)c1ccccc1` (stereo not given) was run?
A: inactive

Q: `CCN(CC)CCOC(=O)C1(c2ccccc2)CCCC1` was tested. Which Potency did it give?
A: inactive

Q: `CCOC(=O)CC(=O)c1cc(F)c(Cl)nc1Cl` was tested. Which Potency did it give?
A: inactive

Q: For `O=C(O)Cc1sc(-c2ccccc2)nc1-c1ccc(Cl)cc1`, which Potency is on record?
A: inactive

Q: For `N#Cc1c(F)cccc1F`, which Potency is on record?
A: inactive

Q: For `Nc1nc(N)c(-c2ccccc2)s1`, which Potency is on record?
A: inactive

Q: With `CC(=O)c1ccc2c(c1)[C@H](NC(=O)c1ccc(F)cc1)[C@@H](O)C(C)(C)O2` as the molecule, how does the Potency read?
A: inactive

Q: Which Potency does the source give for `Cn1c(=O)c2c(ncn2CC(O)CO)n(C)c1=O` (stereo not given) here?
A: inactive
